# Compound activity as filed in PubChem.
# VHR inh abs: VHR1 phosphatase inhibitors, primary screen, biochemical, absorbance, uHTS; Dual specificity protein phosphatase 3 (Homo sapiens), P51452; recombinant VHR phosphatase, pNPP absorbance; actives 0.52% (n = 290,000); inhibition, % at 13.3 µM; in the data active = inhibition above about 50%
# Target sequence (P51452 whole entry, looked up): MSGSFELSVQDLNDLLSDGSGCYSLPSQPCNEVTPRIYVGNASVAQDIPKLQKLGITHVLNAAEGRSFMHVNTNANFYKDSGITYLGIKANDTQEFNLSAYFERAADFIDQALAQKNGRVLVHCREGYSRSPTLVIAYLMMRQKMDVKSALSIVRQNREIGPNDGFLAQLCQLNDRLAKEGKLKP
# SSB-PriA inh: inhibitors of Klebsiella pneumoniae PriA binding to SSB C-terminal tail, primary screen, biochemical, AlphaScreen; actives 0.6% (n = 430,000); inhibition, % at 33 µM; PriA–SSB C-terminal tail interaction (Klebsiella pneumoniae); AlphaScreen SSBct-PriA binding, biotinylated peptide; AID 1272365, 2023; in the data active = inhibition mostly above about 37%, no sharp cut-off; inactive = mostly below about 20%;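 also: plate controls were negative control peptide for no effect and reference peptide for full effect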
# PfHsp40 rescue: rescue of yeast from PfHsp40 toxicity, primary screen, S. cerevisiae, ATP luminescence | S. cerevisiae expressing PfHsp40, growth rescue | growth rescue, % at 12.5 µM | actives 0.68% (n = 340,000) | AID 504582, 2011; in the data active = growth rescue above about 28%, passing the limit was not always enough;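 also: yeast W303a lacking pdr1 and pdr3 grown in galactose medium; growth measured after three days at 30 °C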
# RN4220 kill: growth inhibition of S. aureus RN4220, primary screen, OD600; 16 h; inhibition, % (concentration not given with the values); actives 0.33% (n = 330,000); in the data active = inhibition above about 85%;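 also: plate controls were untreated cells for no effect and reference antibiotic for full effect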
# Sa ugtP lethal: growth inhibition of ugtP-null S. aureus, primary screen, RN4220 ugtP deletion, OD600; 16 h; growth inhibition, % (concentration not given with the values); actives 0.54% (n = 330,000); in the data active = growth inhibition above about 68%;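 also: plate controls were untreated wells for no effect and antibiotic for full effect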
# Mtb hypoxia rep: PubChem AID 1159583; M. tuberculosis hypoxia-regulated fluorescent reporter, fluorescence; fluorescence inhibition, % (no concentration beside the values); actives 0.1% (n = 300,000); in the data active = fluorescence inhibition mostly above about 23%, no sharp cut-off; inactive = mostly below about 17%
# Numbers without * were called inactive; u = inconclusive; x = no result given; ! = not active in a repeat. The list is not random: actives were taken first. Their share in the collection is about 1.8%.
SMILES,VHR inh abs,SSB-PriA inh,PfHsp40 rescue,RN4220 kill,Sa ugtP lethal,Mtb hypoxia rep
COc1cccc2sc(Nc3nnc(-c4ccco4)o3)nc12,x,-11.0,x,x,x,x
O=C(NCCc1cccs1)[C@H]1CCCN(c2ccc(-n3cncn3)nn2)C1,x,-5.0,x,x,x,x
O=C(NCCCS(=O)(=O)N1CCN(c2ccccn2)CC1)c1ccc(F)c(F)c1,x,-12.0,x,x,x,x
CS(=O)(=O)c1ccc(C(=O)Nc2nnc(C3CCCO3)o2)cc1 (configuration not stated),x,-1.0,x,x,x,x
Cn1nnc2cc(NC(=O)N3CCN(c4ccccn4)CC3)ccc21,-5.8,0.6,0.7,1.0,9.9,9.5
CCOC(=O)c1c(-c2ccccc2)oc2ccc(OC)cc12,25.4,-99.8,-1.3,-2.5,89.6*,x
CCCCOc1ccc(C(=O)Nc2ccc3c(c2)CC(=O)N3C)cc1,x,14.0,x,x,x,x
CCOc1cc(NC(=S)NCC(C)C)c(OCC)cc1NC(=O)c1ccco1,51.3*,-2.2,-0.7,12.6,4.0,5.5
COc1ccc2sc(-c3ccc(N(C)C)cc3)c(C#Cc3cncn3C)c2c1,x,17.4,u,77.9,82.1*,23.1
COc1ccc(S(=O)(=O)c2cn(CC(=O)Nc3ccc(C)cc3C)c3ccc(F)cc3c2=O)cc1,x,-2.0,x,x,x,x
O=C(c1ccccc1C(F)(F)F)N1CCN(c2ccc(-c3ccccn3)nn2)CC1,x,150.0*,x,x,x,x
Cc1cc(C(=O)N/N=C/c2c(CO)cnc(C)c2O)c2ccccc2n1,-1.5,x,0.8,x,x,x
Cc1ccc(N=Nc2c(C)[nH]n(C(N)=S)c2=O)cc1C,-0.8,-3.6,-0.8,0.6,0.0,-5.1
O=C(c1ccccc1F)N1CCN(c2ccc(-c3ccccn3)nn2)CC1,x,108.0*,x,x,x,x
O=[N+]([O-])c1cccnc1S(=O)(=O)c1ccccc1,3.0,-13.1,104.2*,x,x,x
O=C1NC(=S)N/C1=C/c1cccc([N+](=O)[O-])c1,-2.0,-10.2,60.5*,6.0,5.1,10.3
CN(C)[C@@H]1CCC[C@H]1OC(=O)C(c1ccccc1)c1ccccc1,34.8,2.3,-0.8,-0.9,6.6,7.1
COc1cc(/C=C/c2nc3ccccc3c(=O)n2-c2ccccc2O)ccc1O,5.8,18.4,2.4,93.0*,99.4*,x
COc1ccc(C)cc1NC(=O)CSc1ccccn1,x,56.0*,x,x,x,x
O=C(NNC(=O)c1cc(Br)ccc1O)c1csc(N2CCOCC2)n1,x,-8.2,76.4*,x,x,x
O=C(/C=C/c1ccco1)Nc1ccccc1N1CCCC1,-22.4,3.2,1.7,5.6,10.0,25.1
Cc1[nH]n(C(N)=S)c(=O)c1N=Nc1ccc2ccccc2c1,18.5,46.7,54.9*,1.1,-7.3,17.6
Cc1nnc(SCC2=C(C(=O)O)N3C(=O)C(NC(=O)Cn4nc(C(F)F)c(Cl)c4C)C3SC2)s1 (configuration not stated),25.1,0.0,-0.7,100.4*,100.3*,x
Cc1ccsc1C=Nn1c(-c2ccccn2)n[nH]c1=S,x,88.0*,x,5.4,-0.3,0.5
CCNC(=O)[C@@H]1Cc2ccccc2N1C(=O)Nc1ccccc1Cl,x,-9.0,x,x,x,x
SMILES,VHR inh abs,SSB-PriA inh,PfHsp40 rescue,RN4220 kill,Sa ugtP lethal,Mtb hypoxia rep
CC(=O)N1CCN(c2ccc(NC(=O)c3ccc([N+](=O)[O-])o3)cc2Cl)CC1,11.3,-1.5,1.7,99.1*,99.7*,x
O=[N+]([O-])c1c(Nc2ccc(O)cc2)cc(Cl)c2nonc12,-2.2,-1.0,-2.7,100.3*,99.1*,x
O=C(c1ccco1)N1CCN(C(=O)c2ccccc2OCc2ccc(Cl)cc2)CC1,x,-7.3,253.3*,3.5,3.5,1.4
CCOc1cc([C@@H]2C(=C(O)c3ccc(Cl)cc3)C(=O)C(=O)N2c2ccccn2)ccc1O,x,-11.0,x,x,x,x
COc1c(Cl)ccc(Cl)c1C(=O)NC(C)C,x,1.0,x,x,x,x
O=C(/C=C/c1ccc([N+](=O)[O-])s1)N(Cc1cccnc1)c1nc2c(F)cc(F)cc2s1,x,5.0,x,x,x,x
COc1ccc(C(CC(=O)Nc2ncccc2C)N2Cc3ccccc3C2=O)cc1OC (configuration not stated),-23.8,-10.1,-1.9,1.8,-1.4,4.0
CC(C)C(=O)N1CCc2ccc(NC(=O)CCc3ccccc3)cc2C1,x,9.0,x,x,x,x
N#Cc1nc(COc2ccc(Cl)cc2Cl)oc1N1CCN(c2ccccc2)CC1,19.9,12.8,1.3,3.0,-15.7,-0.2
CCOC(=O)/C(=N\Nc1ccc(C(C)=O)cc1)c1csc(Nc2ccccc2)n1,11.5,x,-0.1,x,x,x
CC1COc2c(N3CCN(C)CC3)c(F)cc3c(=O)c(C(=O)O)cn1c23 (configuration not stated),x,-4.0,1.5,100.1*,98.7*,x
CC(=O)Nc1ccc2nc(NC(=O)c3ccc([N+](=O)[O-])o3)sc2c1,12.1,-0.9,-1.1,17.9,98.2*,13.8
O=C(Nc1nc(-c2ccccc2)cs1)NC1CCCCC1,6.2,-7.0,13.3,-2.8,-31.6,-1.7
O=C(CCCSc1ccc(F)cc1)Nc1nnc(-c2ccc3c(c2)CCCC3)o1,x,8.0,x,x,x,x
CN(C)CC/C=C1/c2ccccc2Sc2ccc(Cl)cc21,28.9,18.3,-0.8,-1.7,-4.0,15.7
O=C(c1ccccc1)c1nn(-c2ccc(Cl)cc2)c(=O)cc1C(F)(F)F,-10.7,6.3,-1.1,94.2*,81.0,x
Cc1nc(SCc2ccc(F)cc2)n[nH]1,5.8,-13.6,-0.7,0.3,1.0,2.7
COc1cccc(CSc2nnc(C(F)(F)F)n2Cc2ccc(F)cc2)c1,6.0,-51.1,2.2,7.3,-16.6,2.3
NC(=O)COC(=O)c1oc2ccccc2c1CSc1ccc(Cl)cc1,-4.8,5.2,0.0,-5.5,96.2*,12.2
CCC1(CC)C(=O)NC(=Nc2cccc(C(F)(F)F)c2)NC1=O,-15.7,-6.6,110.6*,2.5,3.3,-13.9
O=C(CSc1ccc(F)cc1)N1CCC(c2nc3ccccc3s2)CC1,10.4,-25.6,1.3,-2.3,12.5,x
CCOc1ccc(NC(=O)CC(NCc2ccccn2)C(=O)O)cc1 (configuration not stated),16.1,96.0*,15.0,-1.4,5.3,1.6
O=[N+]([O-])c1ccc(N=Nc2c(Cl)cc(O)cc2Cl)cc1,8.7,38.0,175.4*,100.2*,98.6*,-5.1
O=S(=O)(c1cccs1)N1CN(Cc2ccco2)c2nc3ccccc3nc21,-10.7,5.3,0.1,3.0,18.0,13.7
Clc1ccc2[nH]c3c(c2c1)CCc1cn[nH]c1-3,15.1,2.1,0.5,98.3*,78.8,-8.0
CCC(C(=O)NC1CCCC1)N(C(=O)Cn1nnc(-c2ccc(C)o2)n1)c1ccc(F)cc1 (configuration not stated),52.9*,-6.5,0.4,-2.0,9.7,5.0
O=C(Nc1ccc2c(c1)OCO2)c1c[nH]c(=O)n(-c2ccc(F)cc2)c1=O,-5.4,38.0*!,0.7,-1.9,6.6,12.6
